Drawing on PubChem BioAssay (Tox21), this text covers Potency for 40 compounds.

Results filed as inconclusive are left out. A call without a number means that no potency is given here. Activity calls are given as the source filed them. Calls come from the whole dose curve; as a rule, active = well fitted cell-killing curve with a large enough effect in the repeat runs; inconclusive = weak or mixed curves, or effect the other way; inactive = no such curve, though single readings can be large or run the other way.
Potency is the fitted concentration of half-maximal effect.

A short description of the assay: qHTS assay for small molecule activators of the heat shock response signaling pathway - cell viability counter screen (AID 743209). Note: nearly all actives have a fitted effect of over 50% in size. Conditions: HSE-bla HeLa viability, CellTiter-Glo luminescence, 5 h; series mostly up to 62.6 µM. The source says:
U.S. Tox21 Program National Center for Advancing Translational Sciences [NCATS] NIH Chemical Genomics Center [NCGC] U.S. Environmental Protection Agency [EPA] National Institutes of Environmental Health Sciences [NIEHS] National Toxicology Program [NTP] U.S. Food and Drug Administration [FDA] Tox21 Assay Overview: Various chemicals, environmental and physiological stress conditions may lead to the activation of heat shock response/ unfolded protein response (HSR/UPR). There are three heat shock transcription factors (HSFs) (HSF-1, -2, and -4) mediating transcriptional regulation of the human HSR. To identify the compounds that activate HSR signaling, HSE-bla HeLa cell line (Invitrogen, Carlsbad, CA, USA) containing a beta-lactamase reporter gene under the control of the heat shock response elements was used to screen Tox21 10K compound library. The cytotoxicity of the Tox21 compound library against the HSE-bla HeLa cell line was tested in parallel by measuring the cell viability using CellTiter-Glo assay (Promega, Madison, WI) in the same wells.
Tox21 Assay Protocol Summary: The CellSensor HSE-bla HeLa cells (Invitrogen, Carlsbad, CA, USA) were dispensed at 1500 cells/6uL/well into 1536-well black wall/clear bottom plates using a Multidrop combi (Thermo Fisher Scientific, Waltham, MA) dispenser. After the assay plates were incubated at 37 C and 5% CO2 overnight, 23 nL of compounds dissolved in DMSO, positive controls or DMSO only was transferred to the assay plate by a Pintool station (Kalypsys, San Diego, CA). The plates were incubated at 37 C for 5 h. After 1 uL of LiveBLAzerTM B/G FRET substrate was added using a Flying Reagent Dispenser (FRD, Beckman Coulter, Indianapolis, IN, USA), the plates were incubated at room temperature for 2.5 h, and fluorescence intensity was measured by an Envision plate reader (PerkinElmer, Shelton, CT). For cell viability readout that measures cytotoxicity, 3 ul/well of CellTiter-Glo reagent was added into the assay plates using a FRD. After 30 min incubation at room temperature, the luminescence intensity in the plates was measured using a ViewLux (PerkinElmer) plate reader.
Take `CC1CCC(=O)O1` (stereo not given): the Potency result was “inactive”.

With `CC(C)CC#N`, the Potency result is “inactive”.

As to `O=C1OC(=O)C2C1C1(Cl)C(Cl)=C(Cl)C2(Cl)C1(Cl)Cl` (stereo not given), the Potency result is “inactive”.

As for `ClC(Cl)(Cl)C(Cl)(Cl)Cl`, the Potency entry is “inactive”.

As to `Cc1cnc[nH]1`, the Potency entry is “inactive”.

Consider `CNC(=O)Oc1ccc(N(C)C)c(C)c1`, for which the Potency result was “inactive”.

In the case of `CNCC(=O)c1ccc(O)c(O)c1`, the Potency result was “inactive”.

As for `Clc1cccc(N2CCNCC2)c1`, the Potency result is “inactive”.

Take `COc1cccc2c1cc([N+](=O)[O-])c1c(C(=O)O)cc3c(c12)OCO3`: the Potency was 3.89 µM (active).

As to `CN/C(=N\[N+](=O)[O-])NCC1CCOC1` (stereo not given), the Potency result is “inactive”.

As for `CC(=O)Nc1cc([As](=O)(O)O)ccc1O`, the Potency entry was “inactive”.

`O=C(Nc1ccccc1)N(Cc1ccc(Cl)cc1)C1CCCC1`: the Potency entry was “inactive”.

On to `C=CC1CC=CCC1` (stereo not given), for which the Potency result is “inactive”.

Regarding `O=C(NCO)NCO`, the Potency result was “inactive”.

For the compound `Nc1c(Br)cc([N+](=O)[O-])cc1[N+](=O)[O-]`, the Potency entry was “inactive”.

Regarding `CSc1ccc(C(=O)C(C)(C)N2CCOCC2)cc1`, the Potency entry is “inactive”.

As to `CCOP(=S)(OCC)Oc1ncn(-c2ccccc2)n1`, the Potency entry was “inactive”.

Turning to `O=C1CN=C(c2ccccc2)c2cc([N+](=O)[O-])ccc2N1`, the Potency entry was “inactive”.

In the case of `NC(=O)O`, the Potency result is “inactive”.

Take `CCC/C(=N\OCC)C1=C(O)CC(CC(C)SCC)CC1=O` (stereo not given): the Potency result was “inactive”.

On to `C(CCOCC1CO1)COCC1CO1` (stereo not given), for which the Potency result is “inactive”.

For `C1CCC(C2CCCCC2)CC1`, the Potency result is “inactive”.

As to `CC1(C)C(=O)NC(=O)NC1=O`, the Potency result is “inactive”.

Consider `O=[N+]([O-])c1cccc(O)c1`, for which the Potency entry was “inactive”.

For the compound `O=NN1CCCCC1`, the Potency result is “inactive”.

With `CC(=O)CCc1ccc2c(c1)OCO2`, the Potency entry was “inactive”.

For `COc1cc(OC)nc(Sc2cccc(Cl)c2C(=O)O)n1`, the Potency result was “inactive”.

On to `CNC(=O)Oc1cccc(C(C)C)c1`, for which the Potency result is “inactive”.

Consider `C[C@@H]1CN(C2CCC(C#N)(c3ccc(F)cc3)CC2)CC[C@]1(C(=O)O)c1ccccc1` (stereo not given in full), for which the Potency entry is “inactive”.

Consider `ClCCCN1CCN(c2cccc(Cl)c2)CC1`, for which the Potency result was “inactive”.

As for `CC(COc1ccc(Oc2ccccc2)cc1)Oc1ccccn1` (stereo not given), the Potency entry was “inactive”.

Regarding `CCN(CC)C(C)C(=O)c1ccccc1` (stereo not given), the Potency result was “inactive”.

With `COc1cccc(C(=O)NN(C(=O)c2cc(C)cc(C)c2)C(C)(C)C)c1C`, the Potency result is “inactive”.

`CCOc1nc(C(Cl)(Cl)Cl)ns1`: the Potency entry was “inactive”.

Take `CCNc1nc(NC(C)C)nc(OC)n1`: the Potency result was “inactive”.

For `CCCSP(=S)(OCC)Oc1ccc(Cl)cc1Cl` (stereo not given), the Potency result is “inactive”.

With `COP(N)(=S)Oc1ccccc1C(=O)OC(C)C` (stereo not given), the Potency result was “inactive”.

On to `COP(=S)(OC)Oc1c(Cl)cc(C)cc1Cl`, for which the Potency entry was “inactive”.

On to `O=P(O)(Oc1ccccc1)Oc1ccccc1`, for which the Potency entry was “inactive”.

With `Cc1ccccc1CO[C@@H]1C[C@@]2(C(C)C)CC[C@]1(C)O2`, the Potency entry is “inactive”.
